Measurements reported in PubChem BioAssay (EPA / NIEHS).
The source made the active and inactive calls. The calls were made as follows: active = hit-call score of the fitted dose curve at least 0.9, where 1 is the maximum; inactive = score below 0.9.

Test: CCTE_Harrill_HTTr_Viability_MCF7: CCTE's 6-hour Cell Viability Assessment for the High-Throughput Transcriptomics (HTTr) Platform, in MCF-7 cells cultured in DMEM + 10% fetal bovine serum, Harrill Lab (AID 2284010)
Outline: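 Propidium iodide exclusion, imaged by high-content analysis, gauged viability after a six-hour exposure across eight concentrations. Cells were MCF-7 grown in DMEM with 10% fetal bovine serum; fits run in both directions against DMSO.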

Row | SMILES | outcome | AC50
1 | O=c1c(O)c(-c2ccc(O)cc2)oc2cc(O)cc(O)c12 | inactive | –
2 | CC1(C)COCN1 | inactive | –
3 | c1ccc2[nH]cnc2c1 | inactive | –
4 | Clc1ccc(C(c2ccccc2Cl)C(Cl)Cl)cc1 (configuration not stated) | inactive | –
5 | C=C(C)[C@H]1CC=C(C)C(=O)C1 | inactive | –
6 | [O-]n1ccccc1=S.[O-]n1ccccc1=S.[Zn+2] | inactive | –
7 | CCCC(=O)OCCc1ccccc1 | inactive | –
8 | CN(C)CCOc1ccc(/C(=C(/CCCl)c2ccccc2)c2ccccc2)cc1 | – | 68.7 µM (active)
9 | CC(C)(C)C1=CC(=O)C(C(C)(C)C)=CC1=O | inactive | –
10 | O=C(O)c1ccc(O)cc1 | inactive | –
11 | CC(=O)Nc1ccc(C(=O)CCl)cc1 | inactive | –
12 | CCC(C)=O | inactive | –
13 | CCCCCCOC(=O)CCC | inactive | –
14 | CC(O)C1CCCCC1 (configuration not stated) | inactive | –
15 | O=C1c2ccccc2C(=O)c2c(O)ccc(O)c21 | inactive | –
16 | C=C1CC[C@H](O)C/C1=C/C=C1\CCC[C@]2(C)[C@@H]([C@H](C)/C=C/[C@H](C)C(C)C)CC[C@@H]12 | inactive | –
17 | C1=CC2C3C=CC(C3)C2C1 (configuration not stated) | inactive | –
18 | CC1(C)O[C@@H]2[C@@H](CO[C@@]3(COS(N)(=O)=O)OC(C)(C)O[C@@H]23)O1 | inactive | –
19 | CS(=O)(=O)c1ccc(C2=C(c3ccccc3)C(=O)OC2)cc1 | inactive | –

Row | SMILES | outcome | AC50
20 | Cc1ccc(S(N)(=O)=O)cc1 | inactive | –
21 | COc1cc([C@@H]2c3cc4c(cc3[C@@H](O[C@@H]3O[C@@H]5CO[C@@H](C)O[C@H]5[C@H](O)[C@H]3O)[C@H]3COC(=O)[C@H]23)OCO4)cc(OC)c1O | inactive | –
22 | Cc1ccc(N)c(S(=O)(=O)O)c1 | inactive | –
23 | CC(C)(C)CC(C)(C)c1ccc(OCCOCC[N+](C)(C)Cc2ccccc2)cc1 | inactive | –
24 | Cc1[nH]c(=O)c(C#N)cc1-c1ccncc1 | inactive | –
25 | O=C(c1ccccc1)C(O)c1ccccc1 (configuration not stated) | inactive | –
26 | OC[C@H]1O[C@@H](Oc2ccc(O)cc2)[C@H](O)[C@@H](O)[C@@H]1O | inactive | –
27 | OCCc1ccccc1 | inactive | –
28 | CCCCC1(COC(=O)CCC(=O)O)C(=O)N(c2ccccc2)N(c2ccccc2)C1=O | inactive | –
29 | O=c1[nH]c(=O)c2cn[nH]c2[nH]1 | inactive | –
30 | O=C(O)c1cccnc1C(=O)O | inactive | –
31 | c1ccc(Oc2ccccc2)cc1 | inactive | –
32 | O=[N+]([O-])c1cccc(Cl)c1 | inactive | –
33 | Clc1cc(Cl)c(-c2c(Cl)c(Cl)cc(Cl)c2Cl)cc1Cl | inactive | –
34 | CC(C)CCCCCCCCCCCCCCC(=O)O | inactive | –
35 | CS(=O)(=O)c1ccc(Cl)cc1 | inactive | –
36 | COc1ccc(COC(C)=O)cc1 | inactive | –
37 | COC(=O)Nc1ccc(Cl)c(Cl)c1 | inactive | –
